# Screening data from PubChem BioAssay.
# A350 autofl – compounds fluorescent in Alexa 350 spectral region. max dye-equivalent concentration, M. Compound autofluorescence, 340/450 nm, Alexa 350 dye-equivalents; hits give high values. 59,000 compounds, 11% hits; in the data active = max dye-equivalent concentration above about 10 nM; inconclusive = mostly about 1.1 nM to 9.6 nM
# AID923 – qHTS Assay for Allosteric/Competitive Inhibitors of Caspase-1: Spectroscopic Profiling in AFC Spectral Region; compound fluorescence, AFC spectral region (405/520 nm); Potency, µM (doses to about 57.5 µM), inactives show top-dose fluorescence increase, most hits filed as activators; 75,000 compounds, 1.1% hits; AID 923, 2007; note: potency is the fitted concentration of half-maximal effect; 0% is about no effect
#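 Compound autofluorescence profiled at 405 nm ex/520 nm em during kinetic caspase 1 run (50 nM enzyme, 5 uM Ac-WEHD-AFC, HEPES pH 7.5, 10 mM DTT). Titration up to 57 uM; baseline from regression intercept, normalized to AFC standard curve.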
# USP2a inh – blocks human ubiquitin-specific protease USP2a; USP2a enzymatic assay, qHTS inhibition; O75604; AID 927; 60,000 compounds, 0.1% hits; Potency, µM (top dose mostly 38.3 µM), without a hit: top-dose activity change, negative = inhibition, most hits filed as inhibitors; note: potency is the fitted concentration of half-maximal effect; nearly all actives have a fitted effect of over 60% in size
# Target sequence (O75604 whole entry, looked up): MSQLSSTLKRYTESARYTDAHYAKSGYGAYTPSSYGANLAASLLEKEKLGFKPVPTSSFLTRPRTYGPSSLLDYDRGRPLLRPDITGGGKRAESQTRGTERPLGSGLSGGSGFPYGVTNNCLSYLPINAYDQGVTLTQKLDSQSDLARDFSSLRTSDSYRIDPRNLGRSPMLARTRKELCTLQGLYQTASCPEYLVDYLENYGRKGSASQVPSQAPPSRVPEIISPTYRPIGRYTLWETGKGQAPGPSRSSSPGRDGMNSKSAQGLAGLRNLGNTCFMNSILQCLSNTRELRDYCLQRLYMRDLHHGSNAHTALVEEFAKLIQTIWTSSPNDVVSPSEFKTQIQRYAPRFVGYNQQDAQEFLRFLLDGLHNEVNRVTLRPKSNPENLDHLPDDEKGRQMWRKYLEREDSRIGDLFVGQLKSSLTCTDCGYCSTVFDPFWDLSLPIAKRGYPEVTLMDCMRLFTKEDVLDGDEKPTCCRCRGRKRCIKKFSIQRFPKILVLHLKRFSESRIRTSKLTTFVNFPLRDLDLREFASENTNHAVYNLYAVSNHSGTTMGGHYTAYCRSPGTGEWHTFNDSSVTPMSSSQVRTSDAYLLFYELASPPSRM
#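 USP2 core (20nM final) preincubated 30 min RT with compound, then Ub-PLA2 20nM and NBD C6-HPC 20uM final added; buffer 20mM Tris-HCl pH 8.0, 2mM CaCl2. Fluorescence Ex 460/Em 535 read at 0 and 2.5 h; normalized to NEM.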
# 4-MU autofl – compounds fluorescent in 4-MU spectral region | compound autofluorescence, 340/450 nm, 4-MU equivalents; hits give high values | max dye-equivalent concentration, M | 59,000 compounds, 11% hits; in the data active = max dye-equivalent concentration above about 10 nM; inconclusive = mostly about 1.1 nM to 9.6 nM
#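 Intrinsic fluorescence at 340/450 nm (ex/em) was read after 15 min at room temperature in pH 8.0, 100 mM Tris. Each compound concentration expressed as 4-MU-equivalent concentration from a six-point 4-MU standard series on each plate.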
# HSD17B inhib – blocks hydroxysteroid 17-beta dehydrogenase activity; recombinant HSD17B10, NADH fluorescence kinetic; AID 893; Q99714; Potency, µM (titrated, usually from 57.1 µM), without a hit: top-dose activity change, negative = inhibition, usual class: inhibitors; 75,000 compounds, 7.6% hits;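 note: the protocol describes HADH2 (HSD17B10) and not the HSD17B4 of the title; potency is the fitted concentration of half-maximal effect; % is set by controls: 0 for no effect and ±100 for the full control effect; nearly all actives have a fitted effect of over 70% in size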
#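 Enzyme plus compound, 15 min room temperature; substrate mix added (NAD+ 1 mM, beta-hydroxybutyryl-CoA 90 uM final); plates read kinetically for NADH fluorescence. HADH2 was His-tagged, E. coli-derived, 20 nM.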
# HADH2 inhib – inhibitors of human HADH2 dehydrogenase; Q99714; recombinant HADH2, NADH fluorescence, beta-hydroxybutyryl-CoA; Potency, µM (highest dose often 57.1 µM), for inactives: at the highest dose activity change, negative = inhibition, most hits filed as inhibitors; 73,000 compounds, 3.4% hits; AID 886; note: potency is the fitted concentration of half-maximal effect; % is set by controls: 0 for no effect and ±100 for the full control effect; nearly all actives have a fitted effect of over 60% in size
#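 Buffer 100 mM Tris-HCl pH 9.0/0.01% Tween-20; HADH2 20 nM; NAD+ 1 mM; beta-hydroxybutyryl-CoA 90 uM (all final). 15 min cpd preincubation, RT.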
# * = called active by the depositor; i = inactive; ? = inconclusive; nt = no result shown; [ ] = another dose, or the depositor's remark. Sampled rows, rich in hits. Any-hit rate of the full collection: about 13%. Unless noted, calls come from the whole dose curve; as a rule, active = well fitted curve in the direction sought with a large enough effect; inconclusive = small, poorly fitted or top-dose-only effect, or another doubt; inactive = no such curve, though single readings can be large; an effect the other way counts as inactive or inconclusive.
SMILES,A350 autofl,AID923,USP2a inh,4-MU autofl,HSD17B inhib,HADH2 inhib
Cc1ccc2[nH]c(=O)c3cc(C(=O)NCCN4CCN(C)CC4)sc3c2c1,nt,0%,nt,nt,25µM*,12%
c1ccc2c(c1)nnn2Cc1nnc2sc(-c3ccc4c(c3)OCCO4)nn12,i,3%,15%,i,16µM*,6.3µM*
CCn1nnnc1-c1ccc(OC)c(S(=O)(=O)N2CCCCC2)c1,3.7e-08M*,2%,-5%,3e-08M*,-24%,15%
O=C(Cc1ccccc1)Nc1nc2ccc(Cl)cc2c2nc(-c3ccco3)nn12,nt,3%,nt,nt,4µM*,-11%
CN1CCN(Cc2nc3c(c(=O)[nH]c(=O)n3C)n2CCc2ccccc2)CC1,nt,-2%,nt,nt,11%,-3%
Cc1ccccc1-c1cncnc1N1CCNCC1,i,-3%,-5%,i,-8%,2%
CN(C)CCCNC(=O)CCC1CCCCC1,nt,1%,1%,nt,-6%,4%
C=C1c2cc(OC)ccc2NC(=O)N1CC,1.2e-07M*,nt,nt,1e-07M*,nt,nt
c1cncc(-c2nnc(-c3cccs3)o2)c1,i,0%,nt,i,32µM*,?
CCOc1ccc(-c2nc(CSCC(=O)NCc3ccco3)c(C)o2)cc1,i,-2%,11%,i,32µM*,-13%
CCCCC(=O)Nc1ccc2oc(-c3cccnc3)nc2c1,2.4e-08M*,1%,17%,2e-08M*,25µM*,12%
CCC/C=C(\CCC)C(NC(=O)c1ccc(C(F)(F)F)cc1)c1ccc(C(F)(F)F)cc1 (configuration not stated),nt,2%,nt,nt,-2%,0%
c1ccc(-c2nc3ccccc3nc2N2CCOCC2)cc1,2.4e-07M*,12%,0%,2e-07M*,?,-8%
CCC1SC2=NC(C)=C(C(=O)OCCOC)C(c3ccc(C(=O)OC)cc3)N2C1=O (configuration not stated),i,nt,nt,i,nt,nt
CN(C)CCn1c(C(=O)O)cc2ccccc21,?,1%,0%,?,-21%,1%
COc1ccc(S(=O)(=O)Cc2ccc(C(=O)NC3CCCC3)o2)cc1,nt,1%,nt,nt,4%,4%
COC(=O)[C@@]1(Cc2ccc(OC)cc2)[C@H]2c3cc(C(=O)N4CCCC4)n(Cc4ccc(C)o4)c3C[C@H]2CN1C(=O)c1ccccc1,nt,-3%,nt,nt,11%,-5%
CC(C)CC(=O)Nc1ccc(-c2cn3ccsc3n2)cc1,i,-1%,20%,i,1%,7%
O=C(Nc1cccc(F)c1)N1CCC2(CC1)CCN(C(=O)c1cccc(F)c1)CC2,i,1%,77%,i,3%,8%
CCC(=O)O[C@H](CC(=O)O)C[N+](C)(C)C,nt,4%,nt,nt,3%,0%
CC(=O)Nc1cccc(NC(=O)C2CCCN2C(=O)Nc2cccc(F)c2)c1 (configuration not stated),1.1e-08M*,0%,33%,1.1e-08M*,-1%,6%
Cc1ccc(-c2nn(CC(=O)NCc3ccco3)c(=O)c3ccccc23)cc1,i,-1%,-1%,i,-10%,4%
CCCCC(=O)OCCNC(=O)c1cc2ccccc2oc1=O,nt,1%,0%[7.66 µM],nt,25µM*,-5%[11.4 µM]
CC(C)(C)c1ccc(/C=C/C(=O)Nc2ccc3c(c2)OCCO3)cc1,nt,1%,nt,nt,-6%,6%
Cn1nc(C(=O)NCCN2CCOCC2)c2ccccc2c1=O,i,0%,-2%,i,11%,-29%
SMILES,A350 autofl,AID923,USP2a inh,4-MU autofl,HSD17B inhib,HADH2 inhib
c1ccc(-c2oc3ncnc(NCCCn4ccnc4)c3c2-c2ccccc2)cc1,?,2%,50%,?,25µM*,32µM*
NC(=O)C1(N2CCCCC2)CCN(C(=O)CCCn2c(=O)[nH]c3ccsc3c2=O)CC1,nt,1%,nt,nt,4%,1%
CCOC(=O)CCCCC1=CC2=CC(=O)C(C)(O)C(=O)C2=CO1 (configuration not stated),nt,2%[11.5 µM],nt,nt,-3%[11.4 µM],-11%[11.4 µM]
O=C(NCC(c1cccnc1)N1CCOCC1)Nc1ccccc1 (configuration not stated),i,0%,5%,i,5%,6%
COc1ccc(NC(=O)N(CCC(C)C)C(C)c2ccccn2)c(OC)c1 (configuration not stated),nt,1%,nt,nt,-1%,-3%
COc1ccc(C2=NOC(C(=O)Nc3ccc(C)cc3)C2)cc1OC (configuration not stated),?,-1%,18%,?,0%,-16%
c1ccc(-c2oc3ncnc(NCCN4CCOCC4)c3c2-c2ccccc2)cc1,i,1%,46%,i,32µM*,?
CCn1c(=O)c2cc(C(=O)NCc3cccs3)sc2c2ccccc21,nt,1%,nt,nt,16µM*,6%
C=CCNc1ncnc2c1cnn2-c1ccc(Cl)cc1,nt,-1%,nt,nt,25µM*,-12%
CCOC(=O)N1CCN(C(=O)c2oc3ccc(S(=O)(=O)N4CCCCC4)cc3c2C)CC1,1e-08M*,0%,16%,?,-3%,-7%
Cc1cnc(CNc2ncnc3ccc(-c4ccoc4)cc23)cn1,5.3e-08M*,10%,95%,5.1e-08M*,?,?
O=C(NCc1ccccn1)C1CCN(S(=O)(=O)c2cnc[nH]2)CC1,?,1%,2%,?,0%,-11%
COc1ccc(/C=C\C(=O)Nc2ccccc2C(=O)O)cc1OC,?,-1%,nt,?,-28%,?
CN(C)c1ccc(-c2cncnc2NCCc2cnc[nH]2)cc1,i,0%,-25%,i,1%,10%
CCCOc1cccc(-c2nnc(N)s2)c1,i,nt,nt,i,nt,nt
O=C(c1csnn1)N1CCC[C@@]2(CCN(Cc3cc(C(F)(F)F)cc(C(F)(F)F)c3)C2)C1,i,0%,29%,i,-14%,-4%
CN(Cc1ccco1)c1ccnc(-c2ccccc2C(F)(F)F)n1,2.8e-08M*,-2%,33%,2.4e-08M*,8%,-21%
CCn1c(=O)c2cc(C(=O)NCCN3CCOCC3)sc2c2ccccc21,nt,-3%,nt,nt,32µM*,-2%
COc1ccc(-c2nn3c(-c4ccco4)nnc3s2)cc1OC,?,0%,13%,?,-11%,-3%
